The source made the active and inactive calls. Unless noted, the rule behind the calls is not given here.

Assay [1] in a line: HepG2 liver cancer cell viability effects, profiling panel, resazurin fluorescence, 24 h, PK04 Diversity Set (AID 1172). Note: test concentration not given here. The conditions noted are these: higher = more signal. A general note: The colour change of resazurin is a common sign of viable cells or microbes.
Assay [2] is described as follows: basal S. cerevisiae growth modulation, no modifier, primary screen, OD600, strain BY4716, 24 h, basal condition (AID 1173). The conditions noted are these: OD600, 24 h, higher = more signal, called active from +8 up or from −8 down.
Assay [3] in a line: MM1S myeloma cell viability, profiling panel, resazurin fluorescence, basal, 24 h, PK04 Diversity Set (AID 1174). Note: test concentration not given here. As to conditions: higher = more signal, called active from +8 up or from −8 down.
Assay [4] deals with Dihydroorotate dehydrogenase (quinone), mitochondrial (Plasmodium falciparum (isolate 3D7)) (UniProt Q08210). The experiment in a line: PfDHODH enzyme inhibitors, primary screen, biochemical, C-terminal His tag, absorbance 600 nm (AID 1175).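 Note: recombinant parasite enzyme with a five histidine tag at its C terminus; test concentration not given here.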 As to conditions: DCIP absorbance 600 nm, higher = more signal, called active from +8 up or from −8 down.
Assay [5] can be described thus: P. aeruginosa biofilm formation inhibitors, primary screen, strain PAO1, LB-PBS medium, absorbance 600 nm (AID 1176). Note: test concentration not given here. The conditions noted are these: P. aeruginosa PAO1 growth/biofilm, A600, 12 h; higher = more signal.
The nature of assay [6]: S. cerevisiae RM11-1a growth modifiers, primary screen, strain RM11-1a, OD600, basal, 24 h (AID 1177).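 Note: cultures grown under basal conditions with no added stressor; test concentration not given here.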 As to conditions: OD600, 24 h, higher = more signal, called active from +8 up or from −8 down.
Assay [7] in a line: E. coli acrAB mutant growth effects, primary screen, E. coli filamentation inducers, strain DRC39, OD650, 24 h (AID 1178).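 Note: growth measured as culture turbidity by optical density at 650 nm; test concentration not given here.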 The conditions noted are these: higher = more signal, called active from +8 up or from −8 down.
A short description of assay [8]: E. coli acrAB mutant growth effects, primary screen, E. coli filamentation inducers, strain DRC39, OD650, 48 h (AID 1179).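 Note: screen aims at cell division blockers that make cells filament.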 As to conditions: E. coli DRC39 delta-acrAB growth, higher = more signal, called active from +8 up or from −8 down.
A short description of assay [9]: RPMI8226 myeloma cell viability, profiling panel, resazurin fluorescence, basal, 24 h, PK04 Diversity Set (AID 1180).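 Note: RPMI8826 multiple myeloma cell line at 5000 cells per well; test concentration not given here.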 The conditions noted are these: higher = more signal.
Assay [10] concerns the target E3 ubiquitin-protein ligase XIAP (Homo sapiens) (UniProt P98170). Put plainly: XIAP binders, primary screen, biophysical, small-molecule microarray, fluorescence 635 nm (AID 1181).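 Note: score merges 667 nm emission and signal to noise over triplicate slides.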 As to conditions: small-molecule microarray binding, higher = more signal.

E3 ubiquitin-protein ligase XIAP (Homo sapiens), sequence (P98170 whole entry, looked up): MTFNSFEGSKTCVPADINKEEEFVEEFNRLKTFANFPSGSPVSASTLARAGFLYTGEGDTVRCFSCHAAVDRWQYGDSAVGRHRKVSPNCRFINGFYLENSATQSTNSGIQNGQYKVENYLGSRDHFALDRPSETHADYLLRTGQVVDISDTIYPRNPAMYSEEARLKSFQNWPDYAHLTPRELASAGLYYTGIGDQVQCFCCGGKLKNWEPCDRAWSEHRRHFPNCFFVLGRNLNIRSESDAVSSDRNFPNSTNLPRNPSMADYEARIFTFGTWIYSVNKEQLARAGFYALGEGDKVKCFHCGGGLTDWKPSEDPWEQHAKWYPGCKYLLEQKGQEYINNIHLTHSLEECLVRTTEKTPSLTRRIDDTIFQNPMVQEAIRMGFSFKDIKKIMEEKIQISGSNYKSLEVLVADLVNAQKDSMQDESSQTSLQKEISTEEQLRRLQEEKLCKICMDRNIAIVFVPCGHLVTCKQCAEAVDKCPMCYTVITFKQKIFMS
Dihydroorotate dehydrogenase (quinone), mitochondrial (Plasmodium falciparum (isolate 3D7)), sequence (Q08210 whole entry, looked up): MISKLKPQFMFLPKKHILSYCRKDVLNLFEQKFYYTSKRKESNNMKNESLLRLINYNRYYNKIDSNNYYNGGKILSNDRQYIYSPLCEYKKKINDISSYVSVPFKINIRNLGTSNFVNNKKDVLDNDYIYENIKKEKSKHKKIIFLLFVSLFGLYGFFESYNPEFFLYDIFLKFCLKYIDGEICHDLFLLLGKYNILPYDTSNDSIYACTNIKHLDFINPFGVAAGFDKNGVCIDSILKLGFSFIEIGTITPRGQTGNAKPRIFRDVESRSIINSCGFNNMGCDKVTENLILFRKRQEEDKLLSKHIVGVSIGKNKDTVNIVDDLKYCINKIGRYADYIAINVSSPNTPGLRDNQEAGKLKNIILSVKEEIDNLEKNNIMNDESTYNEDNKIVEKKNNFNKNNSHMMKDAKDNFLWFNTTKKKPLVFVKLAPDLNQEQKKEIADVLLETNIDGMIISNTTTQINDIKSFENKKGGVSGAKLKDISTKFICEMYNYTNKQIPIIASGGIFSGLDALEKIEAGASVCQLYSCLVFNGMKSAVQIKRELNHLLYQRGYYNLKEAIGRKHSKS

For the molecule `COc1cc(OC)c(C(O)C2C=CC3C(=O)NC(=O)C3N2Nc2ccc(Cl)cc2Cl)cc1Br` (stereo not given), the z-score in assay [1] was -3.99; in assay [2], -14.7 (active); in [3] it was -2.48 (inactive); in assay [5], 0.338 (inactive); in assay [6] it was 0.695 (inactive); in [7], -0.0795 (inactive). Also, the z-score in assay [8] is -1.06 (inactive); in assay [9], -2.27. Besides, the composite z-score is -0.0023 (inactive) in assay [4] and 0.367 in assay [10].
As for `O=C1C2C=CC(C(O)C3CCCCC3)N(Nc3ccc([N+](=O)[O-])cc3)C2C(=O)N1c1ccccc1` (stereo not given), the z-score was -1.13 in assay [1]; 0.581 (inactive) in assay [2]; -0.772 (inactive) in assay [3]; 0.409 (inactive) in assay [5]; 1.09 (inactive) in assay [6]; -0.915 (inactive) in [7]. For the same molecule, the z-score is -1.96 (inactive) in assay [8] and -0.675 in assay [9]. Also, the composite z-score was 1.14 (inactive) in assay [4] and 0.242 in assay [10].
As to `CC(C)(C)OC(=O)CC[C@]12N=C(c3ccc(OCCCO)cc3)O[C@H]1c1ccccc1N(CCS(=O)(=O)c1ccccc1)C2=O`, the z-score is 0.0763 in [1]; 0.688 (inactive) in assay [2]; -3.32 (inactive) in assay [3]; 2.21 (inactive) in assay [5]; 1.84 (inactive) in assay [6]; 0.908 (inactive) in assay [7]. Also, the z-score in [8] is 0.0504 (inactive); in assay [9], -1.19. The results for the composite z-score in [4] and in [10] were 0.017 (inactive) and 0.0761, respectively.
In the case of `COCCCNC(=O)[C@@]1(Cc2ccccc2N=[N+]=[N-])N=C(c2ccc(OCCCO)cc2)O[C@H]1c1ccccc1N=[N+]=[N-]`, the z-score in assay [1] is -0.993; in [2], -0.181 (inactive); in assay [3] it was -2.32 (inactive); in [5], 0.454 (inactive); in [6] it was 1.83 (inactive); in [7] it was 0.478 (inactive). For the same molecule, the z-score in [8] is -0.607 (inactive); in [9] it was -1.99. In addition, the results for the composite z-score in assay [4] and in assay [10] were 1.21 (inactive) and 0.323, respectively.
Regarding `COCCOC(=O)N1C(=O)[C@@]2(c3cc(C#CC4=CCCCC4)ccc31)[C@H](C(=O)N1CCc3cc(OC)c(OC)cc3C1)[C@H]1C(=O)O[C@H](c3ccccc3)[C@H](c3ccccc3)N1[C@@H]2c1ccc(OCCO)cc1`, the z-score was 0.149 in [1]; 1.18 (inactive) in assay [2]; 0.516 (inactive) in assay [3]; 3.64 (inactive) in assay [5]; 1.38 (inactive) in [6]; 0.14 (inactive) in [7]. The z-score in assay [8] was -0.316 (inactive); in assay [9], 0.492. Besides, the results for the composite z-score in [4] and in assay [10] were -0.352 (inactive) and -0.139, respectively.
As to `COCCOC(=O)N1C(=O)[C@@]2(c3cc(C#CCCO)ccc31)[C@H](C(=O)N1CCc3cc(OC)c(OC)cc3C1)[C@H]1C(=O)O[C@H](c3ccccc3)[C@H](c3ccccc3)N1[C@@H]2c1ccc(O)cc1`, the z-score is 0.0444 in assay [1]; -0.253 (inactive) in assay [2]; -0.419 (inactive) in assay [3]; 0.875 (inactive) in assay [5]; 2.12 (inactive) in assay [6]; 0.316 (inactive) in assay [7]. In addition, the figures for the z-score in assay [8] and in assay [9] were 0.884 (inactive) and -0.368, respectively. The composite z-score in [4] is -0.268 (inactive); in [10], -0.0812.
For the molecule `COc1cc2c(cc1O)C(C1CC1)N(Cc1cc3c(cc1Br)OCO3)CC2` (stereo not given), the z-score in assay [1] is -1.94; in [2], -2.67 (inactive); in [3], -3.63 (inactive); in assay [5] it was 0.571 (inactive); in assay [6] it was 0.698 (inactive); in assay [7], -1.2 (inactive). The z-score in [8] is -1.71 (inactive); in [9], -3.52. Also, the composite z-score in assay [4] is -1.55 (inactive); in assay [10] it was 0.0761.
With `COc1ccc(CCN2C(=O)[C@@]3(Cc4ccccc42)c2ccccc2C(=O)N(Cc2ccccc2C(F)(F)F)[C@H]3c2ccc(CO)cc2)cc1`, the z-score was -0.104 in [1]; 0.512 (inactive) in assay [2]; 0.35 (inactive) in assay [3]; 0.31 (inactive) in assay [5]; -0.443 (inactive) in assay [6]; -0.0813 (inactive) in assay [7]. Further, the z-score is -0.374 (inactive) in assay [8] and -0.816 in assay [9]. For the same molecule, the composite z-score in [4] was -21.6 (active); in assay [10], -0.0102.
Regarding `C=C(CCCC)C(=O)CC[C@H](OC(=O)c1cccnc1)c1ccccc1OCCO`, the z-score in assay [1] was 0.619; in assay [2], -0.716 (inactive); in [3], -2.19 (inactive); in assay [5], -0.317 (inactive); in [6], -1.61 (inactive); in assay [7] it was 0.836 (inactive). Also, the z-score in assay [8] was -0.0762 (inactive); in assay [9], -2.29. Also, the composite z-score in assay [4] is -0.363 (inactive); in assay [10] it was 0.0374.
Regarding `COC(=O)c1c(CC[C@@H](CO)NC(=O)N[C@H](Cn2cc(Cc3ccccc3)nn2)C(C)C)oc(C(C)=O)c1C(=O)OC`, the z-score in assay [1] is -0.61; in assay [2], -1.64 (inactive); in assay [3] it was -0.0537 (inactive); in assay [5], 0.656 (inactive); in assay [6] it was -0.705 (inactive); in assay [7], 1.58 (inactive). The z-score was 0.582 (inactive) in [8] and -0.193 in [9]. The composite z-score in [4] was -3.09 (inactive); in assay [10] it was -0.121.

The values are drawn from PubChem BioAssay.
